# TDP1 cell noCPT = qHTS for Inhibitors of human tyrosyl-DNA phosphodiesterase 1 (TDP1): qHTS in cells in absence of CPT; AID 686978, 2013; Potency, µM (titrated, usually from 46.2 µM), inactives show at the highest dose activity change, negative = growth inhibition, most hits filed as inhibitors; DT40 Tdp1-/- hTDP1 cells, no CPT, ATP luminescence, 48 h; hit rate 15% among 420,000; further: potency means the concentration at half of the fitted maximal effect; nearly all actives have a fitted effect of over 55% in size
#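 No-CPT arm: Tdp1-/-;hTDP1 DT40 cells (400/well) plus compounds, incubated ≥48 hr at 37 °C. Readout CellTiter-Glo luminescence.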
# DT40 TDP1 CPT = growth inhibition of DT40 Tdp1-/-;hTDP1 cells with camptothecin (screen for TDP1 inhibitors). chicken DT40 Tdp1-/-;hTDP1 cells + 20 nM CPT, ATP luminescence, 48 h. Potency, µM (titrated, usually from 46.2 µM), for inactives: top-dose activity change, negative = growth inhibition, usual class: inhibitors. hit rate 12% among 420,000; further: potency means the concentration at half of the fitted maximal effect; nearly all actives have a fitted effect of over 55% in size
#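 Chicken DT40 Tdp1-/- cells complemented with human TDP1, 400 cells/well, exposed to compounds plus 20 nM camptothecin for at least 48 h at 37 C; viability read as ATP content by CellTiter-Glo luminescence.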
# HT1080-NT tox = kills 2HG-producing HT-1080-NT fibrosarcoma cells; HT-1080-NT fibrosarcoma viability, CellTiter-Glo ATP luminescence, 48 h; Potency, µM (doses to about 46.1 µM), for inactives: at the top dose activity, negative = less viability, most hits filed as cytotoxic; hit rate 1.6% among 360,000;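 further: NT is the 2HG producing partner of a matched IDH1 knockdown line; potency means the concentration at half of the fitted maximal effect; 0% = DMSO-treated cells and -100% = media-only wells without cells; nearly all actives have a fitted effect of over 55% in size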
#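 Toxicity toward the 2HG-producing NT line was scored as %Activity, normalised to DMSO and no-cell wells, from CellTiter-Glo luminescence after 48 hours' treatment.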
# IL-1B inflam inh = inhibitors of inflammasome signaling (IL-1 beta secretion) | activity change, % at 57.5 µM | hit rate 4.7% among 360,000 | THP-1 LPS/ATP IL-1B secretion, AlphaLISA, 16 h; active compounds read low; in the data active means activity change below about -50%; inconclusive means mostly about -30% to -49%
#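 THP-1 cells pretreated 1 hr with compounds (up to 57.5 uM final), then stimulated with LPS (250 ng/mL final) plus ATP (1.25 mM final); secreted IL-1B measured by AlphaLISA after 16 hr, decreased signal indicating inhibition.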
# HT1080 IDH1KD tx = HT-1080 IDH1 knockdown cell toxicity (counter line); HT-1080 IDH1 knockdown viability, ATP luminescence, 48 h; Potency, µM (highest dose often 46.1 µM), for the others: top-dose activity, negative = toxicity, most hits filed as cytotoxic; hit rate 2% among 360,000; AID 686971;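 further: potency means the concentration at half of the fitted maximal effect; 0% = DMSO wells and -100% = cell-free medium wells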
#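 Assay cells: HT-1080 with IDH1 knockdown, 750 per well, RPMI/5% FBS. Exposure: 48 h at 37 °C following 2 h pre-incubation. Read: CellTiter-Glo luminescence; fitted concentration-response, curve class assigned.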
# Active calls of the source: *; ? = inconclusive; · = not tested or not shown. The list is not random: actives were taken first. Their share in the collection is about 19%. Unless noted, the call rests on the fitted dose curve; in most records, active means well fitted curve in the direction sought with a large enough effect; inconclusive means small, poorly fitted or top-dose-only effect, or another doubt; inactive means no such curve, though single readings can be large; an effect the other way counts as inactive or inconclusive. Unless noted, on the % scale 0 is the no-effect control and ±100 the full control effect.
SMILES,TDP1 cell noCPT,DT40 TDP1 CPT,HT1080-NT tox,IL-1B inflam inh,HT1080 IDH1KD tx
COc1cc(OC)c(C(=O)CCCN2CCCC2)c(OC)c1,-24%,?,1%,-8,-4%
O=C(c1ccco1)N1CCN(C(=O)c2ccccc2OCc2ccc(Cl)cc2)CC1,?,?,-4%,-16,1%
O=C(Cc1cccs1)Nc1nc(-c2ccc(F)c(F)c2)cs1,1.5µM*,8.2µM*,-7%,·,-6%
COc1ccccc1OCCN1CSC(=S)N(C)C1,1.8µM*,1.2µM*,9.2µM*,-107*,7.3µM*
CCC(CCC(C)C1CCC2C3CCC4CC(O)CC[C@@]4(C)C3CC[C@@]12C)C(C)C (stereo partly drawn),-5%,-3%,·,·,·
Cc1ncoc1C(=O)N1CCCC(C(=O)c2ccc(Oc3ccccc3)cc2)C1 (stereo not drawn),-10%,6%,6%,0,7%
CCOc1ccc(S(=O)(=O)N(C)c2ccc(OCC(=O)NCCc3ccc(OC)cc3)cc2)cc1,23µM*,21µM*,2%,2,15%
Cc1ccc(S(=O)(=O)N(C)C)cc1NC(=O)COC(=O)/C=C/c1ccc2ccccc2n1,?,?,-2%,-106*,?
Cc1cccc(N2CCN(S(=O)(=O)c3cc(C(=O)Nc4ccc(Oc5ccccc5)cc4)ccc3F)CC2C)c1 (stereo not drawn),2.9µM*,2.1µM*,·,·,·
COc1ccccc1C(CCNCc1ccc(N(C)C)cc1)c1ccc(OC(C)C)cc1 (stereo not drawn),7.3µM*,21µM*,?,-101*,?
O=C(Nc1cccc([N+](=O)[O-])c1)c1ccc(CN2CCOCC2)cc1,-25%,-5%,4%,-9,0%
COc1ccc2cc(CN(Cc3ccco3)C(c3nnnn3C3CCCCC3)C(C)C)c(=O)[nH]c2c1 (stereo not drawn),?,23µM*,1%,4,0%
COc1ccc(OC)c(C(=O)CN2C(=O)C(=O)N(C3CCCC3)C2=O)c1,-1%,-18%,3%,0,5%
CCCCNc1c(CCc2ccccc2)nc2nc(C)cc(C)n12,?,18µM*,-16%,-3,-11%
Nc1nc2c(ncn2[C@H]2C[C@H](O)[C@@H](CO)O2)c(=O)[nH]1,2.1µM*,4.6µM*,?,0,?
N#C/C(=C\c1cccs1)C(=O)NCc1cccnc1,13%,-6%,-5%,14,-1%
COc1cc2oc(=O)cc(-c3ccc(-c4ccc(O)cc4)cc3)c2c(OC)c1OC,18µM*,?,-22%,-14,-23%
O=C(CN1C(=O)CSc2ccc(S(=O)(=O)N3CCCCC3)cc21)NCc1ccc(F)cc1Cl,?,23µM*,·,·,·
COC(=O)c1[nH]c(=O)c2ccccc2c1OCc1ccccc1,-17%,-15%,0%,16,-2%
COC(=O)c1cn(C(=O)c2ccc3c(c2)OCO3)c2ccccc12,16µM*,?,-24%,-19,-16%
COc1ccc(S(=O)(=O)N2CCCCCC2)cc1NC(=O)c1ccccc1F,-80%,16µM*,-5%,0,-2%
COc1cc([N+](=O)[O-])cc(/C=N/NC(=O)C(O)(c2ccccc2)c2ccccc2)c1O,?,4.1µM*,?,-7,?
CC(C(=O)NCc1ccc2c(c1)OCO2)N1c2cccc3cccc(c23)S1(=O)=O (stereo not drawn),-26%,-25%,1%,-7,-11%
N=c1n(CCN2CCCC2)c2ccccc2n1CC(O)c1ccc(Cl)c(Cl)c1 (stereo not drawn),3.7µM*,5.8µM*,?,-22,?
CC(=O)NC1=NN(C(C)=O)C(C)(c2ccccn2)S1 (stereo not drawn),?,23%,11%,5,11%
SMILES,TDP1 cell noCPT,DT40 TDP1 CPT,HT1080-NT tox,IL-1B inflam inh,HT1080 IDH1KD tx
Cc1ccc([N+](=O)[O-])c(OCCN2CCc3ccccc3C2)c1,-11%,-14%,1%,0,6%
CC(C)C[C@H](NC(=O)c1nc[nH]c1C(=O)N[C@@H](CC(C)C)C(=O)OC(C)(C)C)C(=O)OCc1ccccc1,?,?,?,0,?
CCOc1ccc(-n2ccnc(SCC(=O)NCCc3ccccc3)c2=O)cc1,?,?,-13%,2,-11%
CCOc1ccc(C(=O)Nc2cc(-c3nc4ccccc4[nH]3)ccc2C)cc1[N+](=O)[O-],?,?,-22%,-50*,-22%
Cc1csc(/C(=N\O)c2csc(C)n2)n1,?,-24%,?,2,16µM*
Cn1c(=O)c2[nH]c(Cc3ccsc3)nc2n(C)c1=O,-16%,-14%,-3%,23,8%
CCOc1ccc(NC(=O)CN(C)C(=O)CCC2CCCCC2)cc1OCC,-27%,?,0%,-4,-2%
COc1cc(CNc2ncnc3c2ncn3[C@H]2CN(Cc3ccc(Cl)cc3)C[C@@H](CO)O2)cc(OC)c1OC,16µM*,23µM*,-16%,36,-17%
CCNC(=O)C1(C)CCN(Cc2cccc(C(F)(F)F)c2)C1 (stereo not drawn),-26%,-26%,16%,0,8%
CCOC(=O)Cn1nnc(-c2ccc(SC)cc2)n1,-2%,7%,6%,17,11%
O=C(NCCS(=O)(=O)N1CCN(c2ccc(F)cc2)CC1)c1ccco1,-7%,1%,0%,-2,0%
COc1ccc2c(c1)Cc1sc(NC(=O)c3cccnc3)nc1-2,21µM*,?,17%,?,5%
CC(C)C[C@@H](CN1CCCC1CN1C(=S)NC[C@@H]1Cc1ccc(O)cc1)N1C[C@H](Cc2ccc(O)cc2)N(CC2CCCCC2)C1=S (stereo partly drawn),15µM*,21µM*,18µM*,-87*,?
C=CC(=O)N1C/C(=C/c2ccccc2)C(=O)/C(=C\c2ccccc2)C1,0.73µM*,0.73µM*,-2%,-103*,4.1µM*
Cc1n[nH]c(C)c1CCCCOc1ccccc1,?,?,-11%,21,0%
COc1ccccc1N(C)S(=O)(=O)c1ccc(C(=O)Nc2nnc(C)s2)cc1,-21%,2%,0%,-3,-3%
CN(C)CCNC(=O)c1csc(Nc2cccc3ccccc23)n1,?,-50%,?,-61*,?
Cc1cccnc1C(NC(=O)C1CCN(Cc2ccc(Oc3ccccc3)cc2)CC1)c1ccccc1 (stereo not drawn),18µM*,15µM*,23µM*,?,18µM*
Cn1c(=O)c2c(n3cnnc13)-c1ccccc1CC21CCCC1,15µM*,?,-2%,-12,-4%

# Compound activity as filed in PubChem.
